# Data: PubChem BioAssay (NCI)
# Compounds without any hit were thinned out: in the full panel of roughly 79,000, 15% have a hit. A number with no mark means an inactive call. Activity calls are given as the source filed them. Cut-off read from the data, not from the text of the source: active = growth inhibition above about 70%; inactive = the rest.
# Test: NCI Yeast Anticancer Drug Screen. Data for the cln2 rad14 strain (AID 165);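 note: 0% = growth equal to vehicle treated cultures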
# Details: S. cerevisiae cln2 rad14 strain, at 5.0 µM (retest, dose inferred, filed as 0.5), stronger effect = higher value
# Procedure, shortened: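 The screen exposed genetically defined yeast (cln2 rad14) to test compounds and scored growth inhibition relative to vehicle-treated controls.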
row,Structure (SMILES),growth inhibition
1,COc1ccc(N=Cc2cc(Br)cc(Br)c2O)cc1.COc1ccc(N=Cc2cc(Br)cc(Br)c2O)cc1.[Co],48%
2,O=C(/C=C/C(=O)N1CCCC1)N1CCCC1,-4%
3,O=S(c1ccccc1)c1c(Cl)c(Cl)nc(Cl)c1Cl (stereo not drawn),95% (active)
4,CSc1nc(N)c2cnn(C3OC(CO)C(O)C3O)c2n1 (stereo not drawn),7%
5,COc1cccc(C=O)c1O,1%
6,Cn1c(=O)c2c(ncn2CCCCOc2ccc3c(c2)[n+]([O-])nc(N)[n+]3[O-])n(C)c1=O,-23%
7,Cn1ncc2c(Nc3cccc(Cl)c3)nc(Nc3cccc(Cl)c3)nc21,11%
8,Cc1cc(C)n2nc(N)c(C#N)c2c1C#N,-2%
9,COc1ccc(C2c3cc4c(cc3OC(O)C2C)OCO4)cc1 (stereo not drawn),-2%
10,Nc1ccccc1[S][Sn]([c]1ccccc1)([c]1ccccc1)[c]1ccccc1,98% (active)
11,Cn1c(Sc2ccc(-c3cccnc3)n2C)ccc1-c1cccnc1,-15%
12,Nc1nnc(-c2cc(=O)c3cc(Cl)ccc3o2)s1,-2%
13,COc1ccc(CNc2nc3cc(C(F)(F)F)ccc3nc2C)cc1OC,11%
14,CC(=O)OCC1CC2OC2CC1C (stereo not drawn),34%
15,CCCCN(CCCC)CC(O)c1cc(-c2ccc(Cl)cc2)nc2cc(C)ccc12 (stereo not drawn),5%
16,NC(=S)n1nc(-c2ccccc2)c(N=Nc2ccccc2Cl)c1-c1ccccc1,21%
17,CCCCCCCCCCCCN(CCO)CCO,67%
18,CC(C)CCSc1ncnc2nc[nH]c12,-4%
19,O=C(c1ccccc1)c1cccc2ccccc12,-2%
20,O=C1C(c2c[nH]c3ccccc23)=Nc2ccc(Br)cc21,15%

row,Structure (SMILES),growth inhibition
1,COc1cccc(CCCNC(=O)Cc2ccccc2CO)c1,1%
2,C/C(=N\NC(=S)N1CCN(C2CCCCC2)CC1)c1ccccn1,12%
3,CN(C)CCOC(=O)C1(CCC2CCCCC2)CCCCC1,-3%
4,O=c1c(Cl)cc2nc3ccccc3sc-2c1Cl,1%
5,COc1ccc2nc(NC(=O)Nc3c(Cl)cccc3Cl)sc2c1,15%
6,Cc1c[nH]c2nc(C)n(-c3ccccc3)c(=N)c12,2%
7,O=C(C1=NNC(c2ccccc2)C1C(=O)c1ccccc1)c1ccccc1 (stereo not drawn),2%
8,CCOC(=O)N1CCN(C=S)CC1,17%
9,COC(=O)N(C[C@@H]1C=CCCC1)c1ccccc1I,29%
10,N=c1ccc2c(c1)[nH]c1c3ccccc3[nH]c3cccc2c31,21%
11,CC1(C)[C@H]2CC[C@]1(C)[C@H](OC(=O)NNC(=O)O[C@@H]1C[C@@H]3CC[C@@]1(C)C3(C)C)C2,30%
12,N#CC1(C#N)C(C#N)(C#N)C12CCCCCC2,13%
13,CCOP(=O)(OCC)OC1c2[nH]ccc2-c2cc(C(=O)OC)[nH]c2C1OC (stereo not drawn),-6%
14,O=[N+]([O-])/C(=C\c1cccs1)c1ccccc1,75% (active)
15,Cc1ccccc1NC(=O)C(=O)C(C#N)c1c(Cl)cccc1Cl (stereo not drawn),0%
16,O=C1c2c(F)c(F)c(F)c(F)c2SC2=NCCN12,-23%
17,CCCC(C)OC(=O)Nc1cccc(Cl)c1 (stereo not drawn),-29%
18,Nc1nc(SCc2ccccc2)c2ncn(CCCl)c2n1,-4%
19,CCCCOC(=O)c1nc(N(CC2CCCCC2)C(=O)NC)sc1NC(=O)NC,-3%

# Same assay, conditions: S. cerevisiae cln2 rad14 strain, at 50.0 µM (retest, dose inferred, filed as 5.0), stronger effect = higher value
row,Structure (SMILES),growth inhibition
1,COc1ccc(N=Cc2cc(Br)cc(Br)c2O)cc1.COc1ccc(N=Cc2cc(Br)cc(Br)c2O)cc1.[Co],66%
2,O=C(/C=C/C(=O)N1CCCC1)N1CCCC1,-11%
3,O=S(c1ccccc1)c1c(Cl)c(Cl)nc(Cl)c1Cl (stereo not drawn),99% (active)
4,CSc1nc(N)c2cnn(C3OC(CO)C(O)C3O)c2n1 (stereo not drawn),28%
5,COc1cccc(C=O)c1O,23%
6,Cn1c(=O)c2c(ncn2CCCCOc2ccc3c(c2)[n+]([O-])nc(N)[n+]3[O-])n(C)c1=O,52%
7,Cn1ncc2c(Nc3cccc(Cl)c3)nc(Nc3cccc(Cl)c3)nc21,97% (active)
8,Cc1cc(C)n2nc(N)c(C#N)c2c1C#N,2%
9,COc1ccc(C2c3cc4c(cc3OC(O)C2C)OCO4)cc1 (stereo not drawn),42%
10,Nc1ccccc1[S][Sn]([c]1ccccc1)([c]1ccccc1)[c]1ccccc1,98% (active)
11,Cn1c(Sc2ccc(-c3cccnc3)n2C)ccc1-c1cccnc1,77% (active)
12,Nc1nnc(-c2cc(=O)c3cc(Cl)ccc3o2)s1,11%
13,COc1ccc(CNc2nc3cc(C(F)(F)F)ccc3nc2C)cc1OC,74% (active)
14,CC(=O)OCC1CC2OC2CC1C (stereo not drawn),9%
15,CCCCN(CCCC)CC(O)c1cc(-c2ccc(Cl)cc2)nc2cc(C)ccc12 (stereo not drawn),97% (active)
16,NC(=S)n1nc(-c2ccccc2)c(N=Nc2ccccc2Cl)c1-c1ccccc1,92% (active)
17,CCCCCCCCCCCCN(CCO)CCO,92% (active)
18,CC(C)CCSc1ncnc2nc[nH]c12,9%
19,O=C(c1ccccc1)c1cccc2ccccc12,-24%
20,O=C1C(c2c[nH]c3ccccc23)=Nc2ccc(Br)cc21,34%

row,Structure (SMILES),growth inhibition
1,COc1cccc(CCCNC(=O)Cc2ccccc2CO)c1,5%
2,C/C(=N\NC(=S)N1CCN(C2CCCCC2)CC1)c1ccccn1,59%
3,CN(C)CCOC(=O)C1(CCC2CCCCC2)CCCCC1,37%
4,O=c1c(Cl)cc2nc3ccccc3sc-2c1Cl,54%
5,COc1ccc2nc(NC(=O)Nc3c(Cl)cccc3Cl)sc2c1,98% (active)
6,Cc1c[nH]c2nc(C)n(-c3ccccc3)c(=N)c12,-8%
7,O=C(C1=NNC(c2ccccc2)C1C(=O)c1ccccc1)c1ccccc1 (stereo not drawn),67%
8,CCOC(=O)N1CCN(C=S)CC1,31%
9,COC(=O)N(C[C@@H]1C=CCCC1)c1ccccc1I,34%
10,N=c1ccc2c(c1)[nH]c1c3ccccc3[nH]c3cccc2c31,98% (active)
11,CC1(C)[C@H]2CC[C@]1(C)[C@H](OC(=O)NNC(=O)O[C@@H]1C[C@@H]3CC[C@@]1(C)C3(C)C)C2,38%
12,N#CC1(C#N)C(C#N)(C#N)C12CCCCCC2,95% (active)
13,CCOP(=O)(OCC)OC1c2[nH]ccc2-c2cc(C(=O)OC)[nH]c2C1OC (stereo not drawn),6%
14,O=[N+]([O-])/C(=C\c1cccs1)c1ccccc1,99% (active)
15,Cc1ccccc1NC(=O)C(=O)C(C#N)c1c(Cl)cccc1Cl (stereo not drawn),10%
16,O=C1c2c(F)c(F)c(F)c(F)c2SC2=NCCN12,98% (active)
17,CCCC(C)OC(=O)Nc1cccc(Cl)c1 (stereo not drawn),-1%
18,Nc1nc(SCc2ccccc2)c2ncn(CCCl)c2n1,-1%
19,CCCCOC(=O)c1nc(N(CC2CCCCC2)C(=O)NC)sc1NC(=O)NC,95% (active)
